From PubChem BioAssay (Tox21)
Records with an inconclusive call do not appear. Activity calls are given as the source filed them. Unless noted, calls follow the shape of the full dose curve.

Experiments:
[1] = Nuclear factor erythroid 2-related factor 2/antioxidant responsive element (Nrf2/ARE) small molecule agonists: luciferase reporter gene qHTS assay in human keratinocytes (AID 1919969); also: nearly all actives have a fitted effect of over 35% in size
[2] = target: KiSS-1 receptor (Homo sapiens) (UniProt Q969F8); assay: Human kisspeptin (KISS1R) small molecule agonists, calcium flux assay in KISS1R-HEK293 cells (AID 1920064; active = well fitted activation curve with a large enough effect in the repeat runs)
Sequence of KiSS-1 receptor (Homo sapiens) (Q969F8 whole entry, looked up): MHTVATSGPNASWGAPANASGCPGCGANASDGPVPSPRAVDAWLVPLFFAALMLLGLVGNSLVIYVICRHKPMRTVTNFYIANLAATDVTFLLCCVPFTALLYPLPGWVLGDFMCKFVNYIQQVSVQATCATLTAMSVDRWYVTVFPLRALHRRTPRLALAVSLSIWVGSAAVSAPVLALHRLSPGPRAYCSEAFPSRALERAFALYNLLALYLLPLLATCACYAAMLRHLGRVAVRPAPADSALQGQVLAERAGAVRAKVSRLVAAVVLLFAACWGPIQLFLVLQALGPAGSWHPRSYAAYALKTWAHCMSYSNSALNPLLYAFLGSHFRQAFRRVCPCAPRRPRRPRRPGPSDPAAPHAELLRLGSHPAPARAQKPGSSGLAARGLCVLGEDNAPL
In short: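 Cell line: HEK293, stable human KISS1R. Dye loading 1 h at 37 C after 18 h culture. Read: kinetic fluorescence, 480/540 nm, 3 min at 1 s intervals.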

[3] = G protein-coupled receptor (GPCR) small molecule agonists, calcium flux assay: HEK293 wild type cell line counter screen (AID 1920065)
In short: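 Tox21 10K compounds, 15 concentrations each in triplicate, pin-transferred in DMSO onto dye-loaded cells; kinetic read at 480/540 nm for 3 min, 1 s intervals.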

[4] = p53 small molecule agonists, cell-based qHTS assay with human liver microsomes (AID 1963577)
In short: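 p53RE-bla cells, 4,000/well, compound added after 5 h, with human liver microsomes 0.5 mg/mL and NADPH 0.5 mg/mL final; 16 h at 37 C, then LiveBLAzer 2 h RT, fluorescence.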

[5] = p53 small molecule agonists, cell-based qHTS assay with rat liver microsomes (AID 1963578)
In short: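 p53RE-bla cells, 4,000/well, pre-incubated 5 h, then given compounds plus rat liver microsomes (0.5 mg/mL final) and NADPH (0.5 mg/mL final). Incubation 16 h at 37 C; beta-lactamase reporter read by LiveBLAzer fluorescence after 2 h at room temperature.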

[6] = p53 small molecule agonists, cell-based qHTS assay with human liver microsomes: qHTS cell viability counter screen (AID 1963579); also: nearly all actives have a fitted effect of over 45% in size
In short: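 p53RE-bla cells, 4,000/well, dosed 5 hours after plating, with human liver microsomes (0.5 mg/mL final) plus NADPH (0.5 mg/mL final), 16 hours at 37 C. Viability read as CellTiter-Glo luminescence after 30 min at room temperature.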

[7] = p53 small molecule agonists, cell-based qHTS assay with rat liver microsomes: qHTS cell viability counter screen (AID 1963580); also: nearly all actives have a fitted effect of over 45% in size
In short: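 Counter screen for cytotoxicity under metabolic activation: rat liver microsomes and NADPH, 0.5 mg/mL final each, added with compounds to p53RE-bla HCT-116 cells; 16 h at 37 C, then ATP luminescence read.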

[8] = p53 small molecule agonists, cell-based qHTS assay: qHTS cell viability counter screen (AID 1963581); also: nearly all actives have a fitted effect of over 45% in size
In short: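 ATP content measured by luminescence in HCT-116 p53RE-bla cells treated 16 h at 37 C, same wells as the reporter screen.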

[9] = p53 small molecule agonists, cell-based qHTS assay (AID 1963582; active = well fitted activation curve with a large enough effect in the signal ratio in the repeat runs, not every such curve was filed as active; the % refers to the signal ratio)
In short: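 16 h compound exposure (37 C) of p53 response element–bla cells, preceded by 5 h recovery at 37 C/5% CO2; read-out via LiveBLAzer B/G FRET substrate, 2 h RT, fluorescence intensity.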

[10] = target: 5-hydroxytryptamine receptor 2A (Homo sapiens) (UniProt P28223); assay: 5-hydroxytryptamine receptor 2A (HTR2A) small molecule antagonists, cell-based qHTS assay (AID 1963586); also: nearly all actives have a fitted effect of over 45% in size
Sequence of 5-hydroxytryptamine receptor 2A (Homo sapiens) (P28223 whole entry, looked up): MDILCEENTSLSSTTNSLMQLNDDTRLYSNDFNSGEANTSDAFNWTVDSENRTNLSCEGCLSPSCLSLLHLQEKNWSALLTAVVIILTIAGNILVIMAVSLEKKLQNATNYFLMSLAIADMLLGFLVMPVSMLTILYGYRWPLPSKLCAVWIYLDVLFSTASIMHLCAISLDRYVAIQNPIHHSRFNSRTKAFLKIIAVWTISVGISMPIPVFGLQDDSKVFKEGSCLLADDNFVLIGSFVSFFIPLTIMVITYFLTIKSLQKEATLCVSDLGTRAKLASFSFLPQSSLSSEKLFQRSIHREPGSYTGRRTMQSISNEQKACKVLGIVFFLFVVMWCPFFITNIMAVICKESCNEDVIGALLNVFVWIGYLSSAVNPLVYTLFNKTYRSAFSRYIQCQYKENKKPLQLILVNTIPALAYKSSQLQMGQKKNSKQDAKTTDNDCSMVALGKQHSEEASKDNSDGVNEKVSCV
In short: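 CHO cells stably expressing human HTR2A were plated for 18 h at 37 C, then loaded with calcium dye for 1 h. Compounds were preincubated 5 min at room temperature before DOI (4 nM solution) was added. Kinetic fluorescence was read for 3 min.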

[11] = target: 5-hydroxytryptamine receptor 2A (Homo sapiens) (UniProt P28223); assay: 5-hydroxytryptamine receptor 2A (HTR2A) small molecule agonists, cell-based qHTS assay (AID 1963587); also: nearly all actives have a fitted effect of over 30% in size
In short: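 HTR2A-CHO cells, plated 18 h at 37 C/5% CO2, dye-loaded 1 h at 37 C; compounds in DMSO added by pin tool (agonist mode). Intracellular calcium flux read as kinetic fluorescence on FDSS over 2 min at 1 s intervals.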

[12] = target: Muscarinic acetylcholine receptor M1 (Homo sapiens) (UniProt P11229); assay: Cholinergic receptor muscarinic 1 (CHRM1) small molecule antagonists, cell-based qHTS assay (AID 1963588); also: nearly all actives have a fitted effect of over 40% in size
Sequence of Muscarinic acetylcholine receptor M1 (Homo sapiens) (P11229 whole entry, looked up): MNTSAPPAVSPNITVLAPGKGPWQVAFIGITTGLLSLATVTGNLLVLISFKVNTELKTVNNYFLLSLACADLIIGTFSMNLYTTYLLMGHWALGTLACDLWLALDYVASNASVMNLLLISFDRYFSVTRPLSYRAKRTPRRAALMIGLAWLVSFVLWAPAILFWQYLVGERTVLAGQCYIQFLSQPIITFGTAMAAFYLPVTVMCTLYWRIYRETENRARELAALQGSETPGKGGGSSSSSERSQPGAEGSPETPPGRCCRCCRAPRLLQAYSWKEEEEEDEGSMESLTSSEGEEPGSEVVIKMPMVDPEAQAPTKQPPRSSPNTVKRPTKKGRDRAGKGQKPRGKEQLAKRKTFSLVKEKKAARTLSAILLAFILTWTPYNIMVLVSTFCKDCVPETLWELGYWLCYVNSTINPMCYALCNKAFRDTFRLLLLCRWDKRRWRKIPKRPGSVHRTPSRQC
In short: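 Compounds were tested at 15 concentrations in three independent runs. Dye-loaded CHRM1-CHO cells were exposed 5 min at room temperature before stimulation by acetylcholine added at 50nM. Intracellular calcium was read kinetically on FDSS for 3 min.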

[13] = target: Muscarinic acetylcholine receptor M1 (Homo sapiens) (UniProt P11229); assay: Cholinergic receptor muscarinic 1 (CHRM1) small molecule agonists, cell-based qHTS assay (AID 1963589); also: nearly all actives have a fitted effect of over 35% in size
In short: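 Homogeneous fluorescence calcium flux, agonist mode. Human M1-expressing CHO cells; compound dosed at 15 concentrations, three independent runs; signal sampled every 1 sec.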

[14] = cAMP Responsive Elements (CRE) small molecule agonists, cell-based qHTS assay (AID 1963590)
In short: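 HEK 293T cells stably bearing CRE-bla were plated at 2,000 cells per well and rested 18 h. Compounds, positive controls or DMSO were added for 3 h at 37 C. LiveBLAzer B/G substrate was then loaded for 2 h at room temperature.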

[15] = cAMP Responsive Elements (CRE) small molecule antagonists, cell-based qHTS assay (AID 1963591; active = well fitted inhibition curve with a large enough effect in the signal ratio in the repeat runs, not every such curve was filed as active; the % refers to the signal ratio)
In short: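 First, CRE-bla HEK293T cells settled 18 h at 37 C. Next, compound and 0.25 uM final NKH477 were applied for 3 h. Last, LiveBLAzer B/G substrate was loaded for 2 h at room temperature.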

[16] = target: Beta-2 adrenergic receptor (Homo sapiens) (UniProt P07550); assay: Adrenergic beta2 receptor (ADRB2) small molecule antagonists, cell-based qHTS assay (AID 1963592); also: series mostly up to about 92 µM; nearly all actives have a fitted effect of over 50% in size
Sequence of Beta-2 adrenergic receptor (Homo sapiens) (P07550 whole entry, looked up): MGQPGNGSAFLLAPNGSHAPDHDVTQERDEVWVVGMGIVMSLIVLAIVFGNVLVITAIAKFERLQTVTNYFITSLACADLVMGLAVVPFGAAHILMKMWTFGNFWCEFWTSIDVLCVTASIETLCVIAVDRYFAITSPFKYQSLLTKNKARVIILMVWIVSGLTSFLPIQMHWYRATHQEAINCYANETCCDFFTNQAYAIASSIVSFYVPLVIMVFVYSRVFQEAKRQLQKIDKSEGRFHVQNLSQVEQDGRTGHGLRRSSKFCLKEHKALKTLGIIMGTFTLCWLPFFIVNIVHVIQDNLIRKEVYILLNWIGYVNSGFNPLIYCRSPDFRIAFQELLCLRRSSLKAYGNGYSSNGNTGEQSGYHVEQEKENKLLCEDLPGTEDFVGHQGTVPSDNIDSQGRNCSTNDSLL
In short: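 Assay format: CHO-ADRB2 cells, 18-20hr seeding at 37C/5% CO2, then compound plus 1nM isoproterenol agonist mix for 0.5hr RT. Homogeneous time-resolved fluorescence cAMP detection after 1hr, expressed as 665/615 nm ratio.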

[17] = target: D(2) dopamine receptor (Homo sapiens) (UniProt P14416); assay: Dopamine D2 receptor (DRD2) small molecule agonists, cell-based qHTS assay (AID 1963594); also: nearly all actives have a fitted effect of over 35% in size
Sequence of D(2) dopamine receptor (Homo sapiens) (P14416 whole entry, looked up): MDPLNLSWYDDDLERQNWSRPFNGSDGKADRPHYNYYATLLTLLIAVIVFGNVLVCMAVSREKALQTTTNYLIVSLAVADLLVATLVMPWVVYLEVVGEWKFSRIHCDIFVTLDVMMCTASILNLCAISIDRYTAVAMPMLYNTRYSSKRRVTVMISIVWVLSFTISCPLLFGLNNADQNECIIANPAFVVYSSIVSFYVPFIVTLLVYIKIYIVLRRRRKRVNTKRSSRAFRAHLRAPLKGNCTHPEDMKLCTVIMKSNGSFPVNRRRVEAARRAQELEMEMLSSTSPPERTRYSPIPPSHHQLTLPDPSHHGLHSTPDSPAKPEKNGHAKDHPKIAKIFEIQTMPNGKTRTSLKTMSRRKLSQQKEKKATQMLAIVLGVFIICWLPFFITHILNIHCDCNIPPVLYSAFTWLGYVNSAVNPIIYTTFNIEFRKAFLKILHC
In short: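 HEK293 cells stably expressing DRD2 were cultured 24 h at 37 C, then given Ro20-1724 (0.1 mM final) and compounds for 10 min at room temperature. NKH477 (200nM) was then added for 30 min. cAMP was read by HTRF.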

[18] = target: D(2) dopamine receptor (Homo sapiens) (UniProt P14416); assay: Dopamine D2 receptor (DRD2) small molecule antagonists, cell-based qHTS assay (AID 1963595; active = well fitted inhibition curve with a large enough effect in the signal ratio in the repeat runs, with a control signal flat; the % refers to the signal ratio)
In short: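 Antagonism was scored as restored cAMP in HEK293-DRD2 cells. These cells were stimulated with 200 nM NKH477 and 12 nM quinpirole for 30 min at room temperature, in the presence of 0.1 mM Ro20-1724.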

[19] = target: Gonadotropin-releasing hormone receptor (Homo sapiens) (UniProt P30968); assay: Human gonadotropin-releasing hormone receptor (GnRHR) small molecule agonists, calcium flux assay in GnRHR-HEK293 cells (AID 1920063); also: nearly all actives have a fitted effect of over 35% in size
Sequence of Gonadotropin-releasing hormone receptor (Homo sapiens) (P30968 whole entry, looked up): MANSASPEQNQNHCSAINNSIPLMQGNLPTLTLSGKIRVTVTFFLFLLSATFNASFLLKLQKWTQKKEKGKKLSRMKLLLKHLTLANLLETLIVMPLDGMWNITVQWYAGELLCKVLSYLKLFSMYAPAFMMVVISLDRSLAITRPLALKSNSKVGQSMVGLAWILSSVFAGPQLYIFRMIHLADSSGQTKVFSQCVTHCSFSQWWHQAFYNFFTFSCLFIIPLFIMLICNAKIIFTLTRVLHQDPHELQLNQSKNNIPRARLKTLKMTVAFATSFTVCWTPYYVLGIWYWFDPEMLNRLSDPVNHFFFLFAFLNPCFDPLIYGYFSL
In short: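 Compounds dissolved in DMSO are pin-transferred onto dye-loaded GnRHR-HEK293 cells, which were seeded 18 h before at 37 C/5% CO2. Calcium signal is read as fluorescence intensity at 1 s intervals for 3 min.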

[20] = target: Beta-2 adrenergic receptor (Homo sapiens) (UniProt P07550); assay: Adrenergic beta2 receptor (ADRB2) small molecule agonists, cell-based qHTS assay (AID 1963593);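 also: CHO cells stably overexpressing human ADRB2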
In short: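 CHO cells stably over-expressing ADRB2 were plated overnight at 37C, then dosed with compounds plus a stimulation mix containing 100uM IBMX and 25uM Ro-20-1724 for 0.5hr at room temperature. cAMP was measured by HTRF competition, 1hr.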
% is scaled to controls: 0 for no effect and ±100 for the full control effect.

CC(O)COC(C)(C)C (stereo not given)
inactive: Potency [1] | outcome [2] | outcome [3] | Potency [4] | Potency [5] | Potency [6] | Potency [7] | Potency [8] | Potency [9] | Potency [10] | Potency [11] | Potency [12] | Potency [13] | Potency [14] | Potency [15] | Potency [16] | Potency [17] | Potency [18]

CC(C(=O)O)c1cccc(Oc2ccccc2)c1 (stereo not given)
inactive: Potency [19] | outcome [2] | outcome [3] | Potency [4] | Potency [5] | Potency [6] | Potency [7] | Potency [9] | Potency [14] | Potency [15] | Potency [20] | Potency [17] | Potency [18]

CC(C)(C)C(=O)CC(=O)C(C)(C)C
inactive: Potency [19] | outcome [2] | outcome [3] | Potency [4] | Potency [5] | Potency [6] | Potency [7] | Potency [8] | Potency [9] | Potency [10] | Potency [11] | Potency [13] | Potency [14] | Potency [15] | Potency [16] | Potency [17] | Potency [18]

C/C=C(\C)C(=O)OCCc1ccccc1
inactive: Potency [19] | outcome [2] | outcome [3] | Potency [5] | Potency [6] | Potency [7] | Potency [8] | Potency [9] | Potency [10] | Potency [11] | Potency [12] | Potency [13] | Potency [14] | Potency [15] | Potency [16] | Potency [18]

C[C@@H]1CC[C@@]2(OC1)O[C@H]1C[C@H]3[C@@H]4CC[C@H]5C[C@@H](O)CC[C@]5(C)[C@H]4CC(=O)[C@]3(C)[C@H]1[C@@H]2C
inactive: activity, positive = activation [1] -0.515% [at 8.39 µM] | activation [2] 0.0336% [at 6.97 µM] | activation [3] 1.09% [at 5.23 µM] | activation [4] 1.05% [at 5.99 µM] | activation [5] 0.138% [at 5.99 µM] | activity change, negative = cytotoxicity [7] 5.02% [at 5.99 µM] | activity change, negative = cytotoxicity [8] -10.7% [at 5.99 µM] | activation [9] -0.0756% [at 5.99 µM] | activity, negative = inhibition [10] 89.9% [at 5.62 µM] | activation [11] -0.761% [at 7.02 µM] | activity, negative = inhibition [12] 4.81% [at 5.58 µM] | activation [13] 0.4% [at 6.97 µM] | activation [14] -0.0414% [at 8.39 µM] | activity change, negative = inhibition [15] 0.931% [at 8.39 µM] | activity change, negative = inhibition [16] -3.89% [at 8.39 µM] | activation [20] 3.94% [at 8.39 µM] | activation [17] -11.7% [at 8.39 µM] | activity change, negative = inhibition [18] -1.11% [at 8.38 µM]

CC(C)SCc1ccco1
inactive: Potency [19] | outcome [2] | outcome [3] | Potency [4] | Potency [5] | Potency [6] | Potency [7] | Potency [8] | Potency [9] | Potency [12] | Potency [13] | Potency [14] | Potency [20] | Potency [17] | Potency [18]

O=C(CN1CCN(Cc2ccc3c(c2)OCO3)CC1)N1c2ccccc2Sc2ccccc21
inactive: Potency [19] | outcome [2] | outcome [3] | Potency [4] | Potency [5] | Potency [6] | Potency [7] | Potency [8] | Potency [9] | Potency [10] | Potency [11] | Potency [12] | Potency [13] | Potency [14] | Potency [15] | Potency [16] | Potency [17] | Potency [18]
